Source: PubChem (National Center for Advancing Translational Sciences (NCATS))
Compounds with a hit are over-represented: about 21% of the library has one in this group of screens.
TDP1 cell noCPT: qHTS for Inhibitors of human tyrosyl-DNA phosphodiesterase 1 (TDP1): qHTS in cells in absence of CPT; Potency, µM (series often up to 46.2 µM), for the others: at the top dose activity change, negative = growth inhibition, usual class: inhibitors; 15% of 420,000 active; DT40 Tdp1-/- hTDP1 cells, no CPT, ATP luminescence, 48 h; note: potency is the fitted concentration of half-maximal effect; % is set by controls: 0 for no effect and ±100 for the full control effect; nearly all actives have a fitted effect of over 55% in size
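Chicken DT40 Tdp1-/- cells complemented with human TDP1, screened without camptothecin (DMSO vehicle only), 400 cells/well. Compounds pin-transferred, cells incubated at 37 °C for at least 48 hr. Growth read as ATP-dependent luminescence (CellTiter-Glo, 30 min at RT).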
ClpP mod: qHTS Assay for Activators of ClpP. 1.9% of 340,000 active. Potency, µM (doses to about 57.5 µM), for inactives: at the highest dose activity change, negative = active. AID 651965, 2013. ATP-dependent Clp protease proteolytic subunit (Bacillus subtilis (strain 168)), P80244. purified B. subtilis ClpP, FRET peptide cleavage, 20 min; active = well fitted falling curve with a large enough effect; inconclusive = small, poorly fitted or top-dose-only effect; inactive = no such curve, though single readings can be large or run the other way; note: potency is the fitted concentration of half-maximal effect; the source files actives as falling curves though it sought activators and does not explain the sign; nearly all actives have a fitted effect of over 65% in size
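ClpP 10 microg/mL final, pH 8 Tris/KCl buffer with BSA, glycerol, Tween-20; compound pinned in; FRET-FV substrate; RT 20 min; Ex320/Em430; ΔFRET vs ADEP 5.8 microM, DMSO, no enzyme.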
D3 ag: D3 dopamine receptor (human) agonism; P35462; D3R DiscoveRx beta-arrestin cells, luminescence, 90 min; max activation, %; 0.58% of 410,000 active; AID 652048; in the data active = max activation above about 30%; note: 0% is about no effect
Target sequence (P35462 whole entry, looked up): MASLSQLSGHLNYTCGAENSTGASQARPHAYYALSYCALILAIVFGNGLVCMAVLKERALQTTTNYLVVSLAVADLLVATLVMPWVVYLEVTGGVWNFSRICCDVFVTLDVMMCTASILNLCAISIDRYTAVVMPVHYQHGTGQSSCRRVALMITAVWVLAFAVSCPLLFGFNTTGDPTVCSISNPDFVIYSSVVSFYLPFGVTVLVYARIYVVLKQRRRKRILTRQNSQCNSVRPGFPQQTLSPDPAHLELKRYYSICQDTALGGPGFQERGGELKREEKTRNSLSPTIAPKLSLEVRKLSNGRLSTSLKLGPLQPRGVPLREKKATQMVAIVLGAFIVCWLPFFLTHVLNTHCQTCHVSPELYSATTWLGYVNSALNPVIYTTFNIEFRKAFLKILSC
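Agonist mode: compounds and dopamine controls were applied to plated cells for 90 min at 37 degrees C after an overnight attachment at 1500 cells/well. Luminescent read-out followed 30 - 60 minutes at room temperature with DiscoveRx detection reagent.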
D3 antag: antagonists of human D3 dopamine receptor; P35462; D3R cells, DiscoveRx beta-arrestin luminescence, antagonist mode; stronger effect = lower value; max response, negative = inhibition, %; 2.5% of 360,000 active; AID 652054; in the data active = max response below about -50%; inconclusive = no clear call, values can overlap the other calls; note: % is set by controls: 0 for no effect and ±100 for the full control effect
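Cells expressing the human receptor were seeded at 1500 cells/well, incubated overnight at 37 degrees C in 5% CO2, then exposed to library compounds with dopamine controls for 90 minutes at 37 degrees C before luminescent detection.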
TDP1 cell CPT: DT40-hTDP1 cell growth loss with CPT | chicken DT40 Tdp1-/-;hTDP1 cells + 20 nM CPT, ATP luminescence, 48 h | Potency, µM (titrated, usually from 46.2 µM), inactives show top-dose activity change, negative = growth inhibition, most hits filed as inhibitors | 12% of 420,000 active; note: potency is the fitted concentration of half-maximal effect; % is set by controls: 0 for no effect and ±100 for the full control effect; nearly all actives have a fitted effect of over 55% in size
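Cell growth measured by CellTiter-Glo luminescence after a minimum 48 h, 37 C compound exposure with 20 nM CPT in Tdp1-knockout DT40 cells stably expressing hTDP1, seeded 400/well; qHTS titration format.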
IL-1B inflam inh: blocks inflammasome-driven IL-1 beta release | THP-1 LPS/ATP IL-1B secretion, AlphaLISA, 16 h; stronger effect = lower value | activity change, % at 57.5 µM | 4.7% of 360,000 active | AID 743279; in the data active = activity change below about -50%; inconclusive = mostly about -30% to -49%; note: % is set by controls: 0 for no effect and ±100 for the full control effect
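THP-1 cells pretreated 1 hr with compounds (up to 57.5 uM final), then stimulated with LPS (250 ng/mL final) plus ATP (1.25 mM final); secreted IL-1B measured by AlphaLISA after 16 hr, decreased signal indicating inhibition.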
* marks the source's active call; other numbers are inactive results; ? = inconclusive; . = no result shown; [ ] = dose if it differs, or a comment. Unless noted, calls come from the whole dose curve; as a rule, active = well fitted inhibition curve with a large enough effect; inconclusive = small, poorly fitted or top-dose-only effect; inactive = flat fitted curve, though single readings scatter.

SMILES	TDP1 cell noCPT	ClpP mod	D3 ag	D3 antag	TDP1 cell CPT	IL-1B inflam inh
COc1ccc(OC)c(-c2noc(N3CCN(c4cccc(C)c4C)CC3)n2)c1	-18%	-3%	10	.	-10%	.
CCCCNc1c(-c2ccccn2)nc2nc(C)cc(C)n12	?	-9%	2	26	?	57
c1ccc(Cn2ncc3c(N4CCN(c5ccccc5)CC4)ncnc32)cc1	16µM*	?	11	44	18µM*	?
CC(C)NC(=O)c1cn([C@H]2CC[C@@H](NC(=O)/C=C/c3cccs3)CC2)nn1	-17%	.	.	.	?	.
CCn1c(C(=O)N2CCC(C(=O)NCc3ccc(OC)cc3)CC2)cc2sccc21	-15%	0%	6	2	?	6
Cc1ccccc1OCCn1cc(C=O)c2ccccc21	-37%	-5%	-1	0	?	-53*
Cc1ccc(-n2ncc3c(NCc4cccnc4)ncnc32)cc1C	?	3%	2	7	21µM*	-19
NC(=O)CSc1oc(-c2ccco2)nc1S(=O)(=O)c1ccc(Cl)cc1	3%	-2%	20	-4	4%	-8
COc1ccc(NC(=O)COc2nsnc2N2CCCCC2)cc1	18µM*	-2%	4	36	12µM*	-10
COc1ccccc1C(=O)Nc1ccccc1OCc1cc(=O)n2c(C)csc2n1	16µM*	-5%	8	.	?	.
CCOCCCN(Cc1ccco1)C(=O)c1cc2c(s1)-c1c(C)cccc1OC2	23µM*	4%	4	.	?	.
CC(=O)N1CCCN(Cc2cn(-c3ccc(C)cc3)nc2-c2ccc(F)cc2)CC1	18µM*	.	-19	3	?	-78*
c1ccc(COc2ccc(OCCN3CCCC3)cc2)cc1	?	-4%	-21	-20	?	-15
COc1cccc(NC(=O)CCC2CCN(C(=O)c3cccc(NC(C)=O)c3)CC2)c1	2%	0%	3	4	0%	2
COc1cc(NC(=O)C/C(C)=N/NC(=O)C(=O)NCCO)c(OC)cc1Cl	-26%	0%	-5	-16	?	4
C=CCN(c1ccc(F)cc1)S(=O)(=O)c1cc(C(=O)NC2CC2)ccc1Cl	21µM*	1%	3	18	21µM*	8
O=C1[C@H](c2ccccc2)[C@@H](c2ccccc2)N1c1ccncc1	?	2%	-5	1	15µM*	-24
CCN(CC)c1ccc(/C=C(\C#N)c2ccccn2)cc1	2.6µM*	.	-10	-13	2.6µM*	?
O=S(=O)(c1ccccc1Cl)N1CCCC1c1nc(-c2cccc(Cl)c2)no1 (stereo not drawn)	-14%	1%	2	-5	?	13
COc1ccc(-c2csc(NC(=O)CN3C(=O)NC4(CCCC4)C3=O)n2)cc1OC	-20%	-2%	0	2	-27%	-62*
Cc1cc(Nc2ccc(F)cc2F)nc(-n2nc(C)cc2C)n1	4.6µM*	-3%	3	.	2.9µM*	.
Cc1ccccc1NC(=O)CCC(=O)N1CCSc2ccccc21	?	0%	-24	.	-27%	.
Cc1ccc(NC(=O)CN2C(=O)COc3ccc(S(=O)(=O)N4CCCC4)cc32)cc1C	?	.	3	-5	-1%	-52*
CCCCC(=O)NNC(=S)NC(=O)c1ccc([N+](=O)[O-])cc1	29µM*	-2%	-2	3	?	30
Cc1cccc(CN2CCC(C(=O)Nc3cccc(-c4cscn4)c3)CC2)n1	23µM*	0%	-5	-28	?	-6
